# Measurements reported in PubChem BioAssay (NCATS).
# Records with an inconclusive call do not appear. Values without a mark were called inactive. The source made the active and inactive calls. Calls come from the whole dose curve; as a rule, active = well fitted inhibition curve with a large enough effect; inconclusive = small, poorly fitted or top-dose-only effect; inactive = flat fitted curve, though single readings scatter.
# Test: P-glycoprotein substrates identified in KB-8-5-11 adenocarcinoma cell line, qHTS therapeutic library screen (AID 1346987); note: nearly all actives have a fitted effect of over 65% in size
# Conditions: KB-8-5-11 (P-gp overexpressing) viability, CellTiter-Glo, 72 h; series mostly up to 44.5 µM; activity change, negative = cytotoxicity: at the top concentration
# Procedure, shortened: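 KB-8-5-11: colchicine-selected sub-line of KB-3-1 over-expressing P-gp; assay medium lacked colchicine. 72 h drug exposure at 37 degree C, CellTiter-Glo.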
# % is set by controls: 0 for no effect and ±100 for the full control effect; potency is the fitted concentration of half-maximal effect.
Compound,"activity change, negative = cytotoxicity",Potency
O=C(NCc1ccc(OC(F)(F)F)cc1)C1c2c(F)cccc2C(=O)N1CCc1ccccn1 (stereo not drawn),-17.6%,–
CCCC(=O)N1CCCN(c2nc(N)c3cc(OC)c(OC)cc3n2)CC1,3.16%,–
CCC(C)c1ccc(NC(=O)Cn2cnc3c2c(=O)n(C)c(=O)n3C)cc1 (stereo not drawn),-19.8%,–
O=C(Nc1ccc(-c2ccnc(Nc3ccc(N4CCOCC4)cc3)n2)cc1)C1CCCN1 (stereo not drawn),–,14.6 µM (active)
CCC(C)/C=C(C)/C=C/C1=CC2=CC(=O)C3(C)OC(C)(O)C(C(=O)OC)C3C2=CO1 (stereo not drawn),2.48% [at 17.3 µM],–
COc1cc(C(=O)O)ccc1NC(=O)C1NC(CC(C)(C)C)C(C#N)(c2ccc(Cl)cc2F)C1c1cccc(Cl)c1F (stereo not drawn),-72.2%,–
NCCCC[C@H](NC(=O)[C@@H]1CCCN1C(=O)[C@@H]1CSSC[C@H](N)C(=O)N[C@@H](Cc2ccccc2)C(=O)N[C@@H](Cc2ccccc2)C(=O)N[C@@H](CCC(N)=O)C(=O)N[C@@H](CC(N)=O)C(=O)N1)C(=O)NCC(N)=O,-5.26%,–
COCCNCc1ccc(-c2cc3nccc(Oc4ccc(NC(=O)C5(C(=O)Nc6ccc(F)cc6)CC5)cc4F)c3s2)nc1,–,4.61 µM (active)
